According to PubChem BioAssay (NCATS):
Several values for one entry are separate records, joined by “and”; a condition that tells them apart may be missing. Equal values may be shown once. Inconclusive results are not listed. Where a call stands in place of a potency, no number is given. Activity calls are given as the source filed them. Unless noted, calls come from the whole dose curve; as a rule, active = well fitted curve in the direction sought with a large enough effect; inconclusive = small, poorly fitted or top-dose-only effect, or another doubt; inactive = no such curve, though single readings can be large; an effect the other way counts as inactive or inconclusive.

Legend:
[1] = qHTS Counterscreen for compound interference against the NCATS DSHEA and TCM libraries (AID 1919978); conditions: firefly luciferase detection reagent interference, luminescence;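 note: compounds preincubated with 1 µM D-luciferin or buffer before detection reagent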
Procedure, shortened: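 Compounds, titrated from 19.5 nM to 39.8 uM final, were pinned onto 1 uM D-luciferin or plain 100 mM potassium phosphate. After 15 min at room temperature, luciferin detection reagent was added for 30 min before the luminescence read.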

[2] = Dual reporter qHTS for agonist of Pregnane X Receptor (hPXR) against the NCATS DSHEA and TCM libraries: Fluorescence readout (AID 1920058); conditions: PXR dual reporter cells; series mostly up to 40 µM
Procedure, shortened: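 HepG2 hPXR-Luc, 2000 cells/well, 5 h attach; cpds ~24 h, 37 °C/5% CO2; CellTiter-Fluor 1 h; fluor. Ex/Em 405/540 nm = viability.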

[3] = molecular target: Nuclear receptor subfamily 1 group I member 2 (Homo sapiens) (UniProt O75469); test: Dual reporter qHTS for agonist of Pregnane X Receptor (hPXR) against the NCATS DSHEA and TCM libraries: Luminescence readout (AID 1920059); conditions: hPXR dual reporter cells, luciferase luminescence agonist; series mostly up to 40 µM
Procedure, shortened: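 Luminescent PXR reporter read (ONE-Glo) after a CellTiter-Fluor viability read, following 24 h, 37C treatment of HepG2 cells stably carrying hPXR-Luc.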

[4] = molecular target: Nuclear receptor subfamily 1 group I member 2 (Homo sapiens) (UniProt O75469); test: Dual reporter qHTS for antagonist of Pregnane X Receptor (hPXR) against the NCATS DSHEA and TCM libraries: Luminescence Readout (AID 1920060); conditions: hPXR dual reporter cells, luciferase luminescence, antagonist mode; series mostly up to 40 µM
Procedure, shortened: (§1)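 Rifampicin-stimulated (2 uM final) hPXR-luciferase HepG2 cells were treated for 24 h with DSNP/TCM substances. Viability came from CellTiter-Fluor fluorescence, reporter activity from ONE-Glo luminescence.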

[5] = Dual reporter qHTS for antagonist of Pregnane X Receptor (hPXR) against the NCATS DSHEA and TCM libraries: Fluorescence Readout (AID 1920061); conditions: PXR dual reporter cells, antagonist mode; series mostly up to 40 µM
Procedure, shortened: as §1

[6] = qHTS profiling for inhibitors of Plasmodium falciparum proliferation (AID 504749); note: nearly all actives have a fitted effect of over 60% in size; conditions: P. falciparum in erythrocytes, SYBR Green DNA, 72 h
Procedure, shortened: (§2)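 Infected RBCs, 0.3% parasitemia/2.5% Hct final; cpd 72 h, 37 C, 5% CO2; lysis buffer with saponin/triton/SYBR Green I, o/n RT dark; FI 485/535; norm. to artemisinin (0.29 uM) and DMSO.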

[7] = test system: AA1029; test: as above; conditions: P. falciparum in erythrocytes, SYBR Green DNA, 72 h; series mostly up to 28.7 µM
Procedure, shortened: as §2

[8] = test system: AS120; test: as above; conditions: P. falciparum in erythrocytes, SYBR Green DNA, 72 h; series mostly up to 28.7 µM
Procedure, shortened: as §2

[9] = test system: ATS189; test: as above; conditions: P. falciparum in erythrocytes, SYBR Green DNA, 72 h; series mostly up to 28.7 µM
Procedure, shortened: as §2

[10] = test system: ATS95; test: as above; conditions: P. falciparum in erythrocytes, SYBR Green DNA, 72 h; series mostly up to 28.7 µM
Procedure, shortened: as §2

[11] = test system: CP185; test: as above; conditions: P. falciparum in erythrocytes, SYBR Green DNA, 72 h; series mostly up to 28.7 µM
Procedure, shortened: as §2

[12] = test system: CP192; test: as above; conditions: P. falciparum in erythrocytes, SYBR Green DNA, 72 h; series mostly up to 28.7 µM
Procedure, shortened: as §2

[13] = test system: CP194; test: as above; conditions: P. falciparum in erythrocytes, SYBR Green DNA, 72 h; series mostly up to 28.7 µM
Procedure, shortened: as §2

[14] = test system: CP201; test: as above; conditions: P. falciparum in erythrocytes, SYBR Green DNA, 72 h; series mostly up to 28.7 µM
Procedure, shortened: as §2

[15] = test system: CP203; test: as above; conditions: P. falciparum in erythrocytes, SYBR Green DNA, 72 h; series mostly up to 28.7 µM
Procedure, shortened: as §2

[16] = test system: 3D7; test: as above; conditions: P. falciparum in erythrocytes, SYBR Green DNA, 72 h; series mostly up to 28.7 µM
Procedure, shortened: as §2

[17] = test system: 7G8; test: as above; conditions: P. falciparum in erythrocytes, SYBR Green DNA, 72 h; series mostly up to 28.7 µM
Procedure, shortened: as §2

[18] = test system: C2A; test: as above; conditions: P. falciparum in erythrocytes, SYBR Green DNA, 72 h; series mostly up to 28.7 µM
Procedure, shortened: as §2

[19] = test system: CP191; test: as above; conditions: P. falciparum in erythrocytes, SYBR Green DNA, 72 h; series mostly up to 28.7 µM
Procedure, shortened: as §2

[20] = qHTS drug screen for cell cycle checkpoint inhibitors in PARPi-resistant BRCA-mutant ovarian cancer cell lines. (AID 1963452; calls by dose curve); conditions: PEO1/OlaR viability, CellTiter-Glo luminescence, 96 h, stronger effect = lower value
Procedure, shortened: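 PEO1, PEO4 and PEO1/OlaR ovarian cancer cells, 600 per well, exposed 96 h at 37C to a dilution series. Viability read by CellTiter-Glo luminescence, normalized to DMSO and empty wells; activity summarized as Z-AUC.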

[21] = at 28.7 µM (top of the series), parasite line A
[22] = at 28.7 µM (top of the series), parasite line B
[23] = measured here: PEO1 parental Z-AUC

Nuclear receptor subfamily 1 group I member 2 (Homo sapiens), sequence (O75469 whole entry, looked up): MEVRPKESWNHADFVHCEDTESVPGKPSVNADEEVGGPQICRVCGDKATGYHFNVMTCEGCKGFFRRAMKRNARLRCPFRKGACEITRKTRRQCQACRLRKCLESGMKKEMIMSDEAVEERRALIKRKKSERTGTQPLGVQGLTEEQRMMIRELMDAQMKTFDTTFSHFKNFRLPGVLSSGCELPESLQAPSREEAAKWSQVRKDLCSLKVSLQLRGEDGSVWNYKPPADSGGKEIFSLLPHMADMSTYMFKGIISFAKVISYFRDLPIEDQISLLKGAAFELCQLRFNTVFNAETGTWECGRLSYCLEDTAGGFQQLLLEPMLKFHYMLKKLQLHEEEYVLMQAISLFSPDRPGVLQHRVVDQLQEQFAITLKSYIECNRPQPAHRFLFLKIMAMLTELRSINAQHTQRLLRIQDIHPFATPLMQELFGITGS

What does the source list for `O=C(O)c1cc(O)c(O)c(O)c1`?
max response [1]: -2.87% (inactive); outcome [2]: inactive; outcome [3]: inactive; outcome [4]: inactive; outcome [5]: inactive; activity, negative = inhibition [6, 21]: -23.1% (inactive); activity, negative = inhibition [6, 22]: -29.8% (inactive); Potency [7]: inactive; Potency [8]: inactive; Potency [9]: inactive; Potency [10]: inactive; Potency [11]: inactive; Potency [12]: inactive; Potency [13]: inactive; Potency [14]: inactive; Potency [15]: inactive

Which activity, negative = inhibition [6, 21] does the source give for `C=C(Nc1ccc(OCC)cc1)Nc1ccc(OCC)cc1` here?
Its activity, negative = inhibition is 1.26% (inactive) and 13.3% (inactive).

What about the activity, negative = inhibition [6, 22] of the same compound?
The activity, negative = inhibition was -29.4% (inactive) and 7.39% (inactive).

What about the Potency [16] of the same compound?
The Potency was “inactive”.

And the Potency [17]?
The Potency was “inactive”.

And the Potency [7]?
The Potency was “inactive”.

What about the Potency [8] of the same compound?
Its Potency is “inactive”.

What about the Potency [9] of the same compound?
The Potency was “inactive”.

What about the Potency [10] of the same compound?
Its Potency is “inactive”.

What about the Potency [18] of the same compound?
The Potency was “inactive”.

What about the Potency [11] of the same compound?
Its Potency is “inactive”.

And the Potency [19]?
Its Potency is “inactive”.

What about the Potency [12] of the same compound?
The Potency was “inactive”.

And the Potency [13]?
Its Potency is “inactive”.

And the Potency [14]?
The Potency was “inactive”.

And the Potency [15]?
Its Potency is “inactive”.

For `O=C(O)Cc1ccc(-c2ccccc2)cc1`, which activity, negative = inhibition ([6]; at 12.8 µM (top of the series), parasite line A) is on record?
Its activity, negative = inhibition is 2.72% (inactive).

And the activity, negative = inhibition ([6]; at 12.8 µM (top of the series), parasite line B)?
Its activity, negative = inhibition is -2.57% (inactive).

And the Potency [16]?
Its Potency is “inactive”.

What about the Potency [17] of the same compound?
Its Potency is “inactive”.

And the Potency [7]?
The Potency was “inactive”.

What about the Potency [8] of the same compound?
The Potency was “inactive”.

What about the Potency [9] of the same compound?
Its Potency is “inactive”.

What about the Potency [10] of the same compound?
Its Potency is “inactive”.

And the Potency [18]?
The Potency was “inactive”.

What about the Potency [11] of the same compound?
The Potency was “inactive”.

And the Potency [19]?
The Potency was “inactive”.

What about the Potency [12] of the same compound?
Its Potency is “inactive”.

What about the Potency [13] of the same compound?
Its Potency is “inactive”.

What about the Potency [14] of the same compound?
Its Potency is “inactive”.

What about the Potency [15] of the same compound?
Its Potency is “inactive”.

Which Z-AUC [20] does the source give for `COc1cc(CNC(=O)CCCC/C=C/C(C)C)ccc1O` here?
The Z-AUC was 1.64 (inactive).

And the Z-AUC [20, 23]?
Its Z-AUC is 1.45.

And the Z-AUC ([20]; measured here: PEO4 Z-AUC)?
Its Z-AUC is 1.46.

And the activity, negative = inhibition [6, 21]?
The activity, negative = inhibition was -2.8% (inactive).

What about the activity, negative = inhibition [6, 22] of the same compound?
The activity, negative = inhibition was 8.8% (inactive).

What about the Potency [16] of the same compound?
The Potency was “inactive”.

What about the Potency [17] of the same compound?
The Potency was “inactive”.

And the Potency [7]?
The Potency was “inactive”.

And the Potency [8]?
Its Potency is “inactive”.

And the Potency [9]?
The Potency was “inactive”.

What about the Potency [10] of the same compound?
Its Potency is “inactive”.

What about the Potency [18] of the same compound?
Its Potency is “inactive”.

And the Potency [11]?
The Potency was “inactive”.

What about the Potency [19] of the same compound?
Its Potency is “inactive”.

What about the Potency [12] of the same compound?
Its Potency is “inactive”.

And the Potency [13]?
Its Potency is “inactive”.

And the Potency [14]?
Its Potency is “inactive”.

What about the Potency [15] of the same compound?
Its Potency is “inactive”.

With `CCC1C(=O)OCC1Cc1cncn1C` (configuration not stated) as the compound, how does the activity, negative = inhibition [6, 21] read?
The activity, negative = inhibition was -3.99% (inactive).

And the activity, negative = inhibition [6, 22]?
Its activity, negative = inhibition is -7.08% (inactive).

What about the Potency [16] of the same compound?
The Potency was “inactive”.

What about the Potency [17] of the same compound?
Its Potency is “inactive”.

And the Potency [7]?
The Potency was “inactive”.

And the Potency [8]?
Its Potency is “inactive”.

What about the Potency [9] of the same compound?
The Potency was “inactive”.

And the Potency [10]?
Its Potency is “inactive”.

And the Potency [18]?
The Potency was “inactive”.

What about the Potency [11] of the same compound?
The Potency was “inactive”.

And the Potency [19]?
Its Potency is “inactive”.

What about the Potency [12] of the same compound?
Its Potency is “inactive”.

And the Potency [13]?
Its Potency is “inactive”.

And the Potency [14]?
Its Potency is “inactive”.

And the Potency [15]?
Its Potency is “inactive”.

What does the source list for `Cc1ccc(O)c(-n2nc3ccccc3n2)c1`?
activity, negative = inhibition [6, 21]: 4.17% (inactive); activity, negative = inhibition [6, 22]: 15.3% (inactive); Potency [16]: inactive; Potency [17]: inactive; Potency [7]: inactive; Potency [8]: inactive; Potency [9]: inactive; Potency [10]: inactive; Potency [18]: inactive; Potency [11]: inactive; Potency [19]: inactive; Potency [12]: inactive; Potency [13]: inactive; Potency [14]: inactive; Potency [15]: inactive

For `O=C1NC(=O)/C(=C/c2ccc(-c3ccc(F)cc3O)o2)S1`, which Z-AUC [20] is on record?
The Z-AUC was -1.15 (inactive).

What about the Z-AUC [20, 23] of the same compound?
Its Z-AUC is -0.562.

What about the Z-AUC ([20]; measured here: PEO4 Z-AUC) of the same compound?
The Z-AUC was -0.191.

What does the source list for `O=C(/C=C/c1ccccc1)NCCO`?
activity, negative = inhibition [6, 21]: 4.35% (inactive); activity, negative = inhibition [6, 22]: -2.74% (inactive); Potency [16]: inactive; Potency [17]: inactive; Potency [7]: inactive; Potency [8]: inactive; Potency [9]: inactive; Potency [10]: inactive; Potency [18]: inactive; Potency [11]: inactive; Potency [19]: inactive; Potency [12]: inactive; Potency [13]: inactive; Potency [14]: inactive; Potency [15]: inactive
